HepG2 viability – HepG2 cytotoxicity, counter-screen for TGF-b inhibitors; HepG2 CAGA-GFP viability, ATP luminescence, 18 h; Potency, µM (top dose mostly 46.1 µM), for the others: at the top dose activity change, negative = cytotoxicity, usual class: cytotoxic; 410,000 tested, 0.76% active; note: potency is the fitted concentration of half-maximal effect
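HepG2 CAGA-GFP cells (1000/well, DMEM with 1% FBS) received compound, then TGF-beta at 500 pg/mL final, and were incubated 18 hours at 37 degrees C. Viability was read by CellTiter-Glo luminescence. Media-only wells were set as complete cell-killing and DMSO as no toxicity.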
TDP1 cell CPT – DT40-hTDP1 cell growth loss with CPT; chicken DT40 Tdp1-/-;hTDP1 cells + 20 nM CPT, ATP luminescence, 48 h; Potency, µM (highest dose often 46.2 µM), for the others: at the top dose activity change, negative = growth inhibition, hits mostly inhibitors; AID 686979; 420,000 tested, 12% active; note: potency is the fitted concentration of half-maximal effect; % is set by controls: 0 for no effect and ±100 for the full control effect; nearly all actives have a fitted effect of over 55% in size
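Cell growth measured by CellTiter-Glo luminescence after a minimum 48 h, 37 C compound exposure with 20 nM CPT in Tdp1-knockout DT40 cells stably expressing hTDP1, seeded 400/well; qHTS titration format.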
S-ASM inh – blocks human secretory acid sphingomyelinase. AID 504937. Potency, µM (highest dose often 57.5 µM), inactives show at the top dose activity change, negative = inhibition, usual class: inhibitors. placental ASM, HMU-PC fluorogenic substrate, 60 min. 340,000 tested, 0.006% active. P17405; note: potency is the fitted concentration of half-maximal effect
Target sequence (P17405 47-631 limits assumed): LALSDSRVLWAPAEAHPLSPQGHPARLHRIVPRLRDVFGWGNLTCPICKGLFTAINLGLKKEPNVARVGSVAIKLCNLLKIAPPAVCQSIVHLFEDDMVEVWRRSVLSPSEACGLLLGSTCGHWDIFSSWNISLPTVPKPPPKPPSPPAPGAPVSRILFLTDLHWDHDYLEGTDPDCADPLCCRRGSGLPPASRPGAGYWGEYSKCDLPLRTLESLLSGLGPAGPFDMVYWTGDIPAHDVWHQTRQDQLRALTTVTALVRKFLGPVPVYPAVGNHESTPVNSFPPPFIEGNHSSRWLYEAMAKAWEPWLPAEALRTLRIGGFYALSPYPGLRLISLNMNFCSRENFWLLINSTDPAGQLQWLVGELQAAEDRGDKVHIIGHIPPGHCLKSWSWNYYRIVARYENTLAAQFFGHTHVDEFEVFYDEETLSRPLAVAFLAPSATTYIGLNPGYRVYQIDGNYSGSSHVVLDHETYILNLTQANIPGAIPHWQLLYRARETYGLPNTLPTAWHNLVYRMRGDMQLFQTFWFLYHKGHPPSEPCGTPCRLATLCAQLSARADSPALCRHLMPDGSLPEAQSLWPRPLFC
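Fluorogenic HMU-PC substrate (9 uM final) is turned over by placental ASM in 60 min at 37 C after a 10 min compound preincubation. Reaction ended by alkaline stop (pH 10), with fluorescence read at 386/447 nm.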
TDP1 cell noCPT – qHTS for Inhibitors of human tyrosyl-DNA phosphodiesterase 1 (TDP1): qHTS in cells in absence of CPT. 420,000 tested, 15% active. DT40 Tdp1-/- hTDP1 cells, no CPT, ATP luminescence, 48 h. Potency, µM (top dose mostly 46.2 µM), for the others: at the top dose activity change, negative = growth inhibition, most hits filed as inhibitors; note: potency is the fitted concentration of half-maximal effect; % is set by controls: 0 for no effect and ±100 for the full control effect; nearly all actives have a fitted effect of over 55% in size
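Cells were dispensed at 400 per well, compounds added by pin tool, plates incubated ≥48 hr at 37 °C, then CellTiter-Glo added for 30 min at room temperature before luminescence reading. Line: DT40 Tdp1-/- complemented with hTDP1; camptothecin omitted.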
IL-1B inflam inh – blocks inflammasome-driven IL-1 beta release; activity change, % at 57.5 µM; THP-1 LPS/ATP IL-1B secretion, AlphaLISA, 16 h; hits give low values; 360,000 tested, 4.7% active; in the data active = activity change below about -50%; inconclusive = mostly about -30% to -49%; note: % is set by controls: 0 for no effect and ±100 for the full control effect
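THP-1 cells pretreated 1 hr with compounds (up to 57.5 uM final), then stimulated with LPS (250 ng/mL final) plus ATP (1.25 mM final); secreted IL-1B measured by AlphaLISA after 16 hr, decreased signal indicating inhibition.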
TGFb SMAD3 inh – TGF-b pathway inhibition; AID 588855; HepG2 CAGA-GFP TGF-b/SMAD3 reporter, GFP fluorescence, 18 h; TGF-beta stimulated, 500 pg/mL final; Potency, µM (titrated, usually from 46.1 µM), for the others: top-dose activity, negative = inhibition, most hits filed as inhibitors; 410,000 tested, 1.2% active; note: potency is the fitted concentration of half-maximal effect; % is set by controls: 0 for no effect and ±100 for the full control effect; nearly all actives have a fitted effect of over 65% in size
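HEPG2 CAGA-GFP reporter cells (1000/well, DMEM with 1% FBS) received compounds, then recombinant TGF-beta at 500 pg/mL final for 18 hours at 37 degrees C. Per-cell GFP summed per well was normalised to unstimulated and stimulated DMSO controls before curve fitting.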
Active calls of the source: *; ? = inconclusive; · = no result given; [ ] = another dose, or the depositor's remark. Most compounds without a hit are left out; they make up all but 19% or so of the library. Unless noted, calls come from the whole dose curve; as a rule, active = well fitted curve in the direction sought with a large enough effect; inconclusive = small, poorly fitted or top-dose-only effect, or another doubt; inactive = no such curve, though single readings can be large; an effect the other way counts as inactive or inconclusive.

SMILES	HepG2 viability	TDP1 cell CPT	S-ASM inh	TDP1 cell noCPT	IL-1B inflam inh	TGFb SMAD3 inh
O=C(OCc1ccc([N+](=O)[O-])cc1)c1cc(S(=O)(=O)N2CCCCC2)ccc1N1CCOCC1	3.2%	14.6µM*	-1.8%	7.31µM*	-14.6	-3.8%
COc1ccc(O)c(/C=N/NC(=O)CSc2nnc(C)n2-c2ccccc2)c1	5.1%	16.4µM*	-0.1%	18.4µM*	64.0	-31.4%
O=C(c1ccc(N2CCC(NCCCn3ncc4ccccc43)CC2)cc1)N1CCc2ccccc2C1	·	5.5%[9.04 µM]	·	?	·	·
CN(C)S(=O)(=O)c1ccc(C(=O)Nc2nnc(-c3ccc4c(c3)CCCC4)o2)cc1	-25.6%	2.91µM*	1.6%	5.17µM*	3.8	?
C=CC[C@@H](CC(=O)N[C@H](CO)Cc1ccccc1)C(=O)N[C@H](COC(=O)[C@@H](CC=C)Cc1ccc(F)cc1)C(C)(C)C	-26.1%	?	-7.9%	?	?	?
O=C(Cc1cccs1)NC1CC(=O)N(c2ccc(Cl)cc2)C1 (stereo unspecified)	-2.7%	0.2%	·	7.1%	·	6.4%
Cc1cccc(N2CCN(C(=O)c3ccc(CS(=O)Cc4cccc(Cl)c4)o3)CC2)c1C (stereo unspecified)	-39.7%	?	-10.7%	?	-4.4	?
Cc1ccccc1CNC(=O)c1cccc(NC(=O)N2CCSc3ncccc32)c1	-13.3%	18.4µM*	·	16.4µM*	·	0.0%
Cn1c(=O)c(CCc2ccccc2)nc2cnc(N3CCNCC3)nc21	·	?	·	9.2µM*	·	·
CCc1ccc(OCCn2ccnc2)cc1	4.3%	5.4%	1.1%	-3.3%	-0.6	13.8%
Cc1c(C(=O)N(C)C2CCOC2)sc2ncnc(NCc3ccc4c(c3)OCO4)c12 (stereo unspecified)	·	-10.4%[9.04 µM]	·	-26.9%	·	·
CCOC(=O)N1CCC(N2C(=O)c3ccc(C(=O)Nc4ccc(OC)c(OC)c4)cc3C2=O)CC1	6.0%	-6.3%	0.0%	22.8%	11.4	0.2%
CN(C)CCCCOc1ccc(Br)cc1Cl	1.8%	?	0.0%	?	-15.7	0.0%
c1ccc2c(-c3nc4ccccc4[nH]3)cccc2c1	-6.1%	9.2µM*	·	4.61µM*	34.9	-7.1%
Cc1cccc(C)c1NC(=O)C1CCCN1S(=O)(=O)c1ccccc1 (stereo unspecified)	-6.3%	-26.0%	0.2%	?	7.8	4.0%
Cc1ccc(S(=O)(=O)N2CC(O)C[C@H]2C(=O)OCC(=O)Nc2ccc(N3CCCCC3)cc2)cc1C (stereo partly specified)	-0.3%	?	1.2%	18.4µM*	-1.4	2.3%
Cc1ccc(C(C)C)c(OCCCN(C)Cc2ccccc2)c1	-56.7%	16.4µM*	-2.9%	23.1µM*	-21.2	?
Cc1cccc(N(Cc2ccccc2)C(=O)CSC(C)C(=O)Nc2cc(C)on2)c1 (stereo unspecified)	0.0%	?	0.8%	18.4µM*	6.0	-11.9%
CC(C)c1ccc(CN2CCN(C(=O)CCl)CC2)cc1	-94.9%	1.16µM*	5.3%	0.731µM*	-99.7*	?
Cc1ccc(NC(=O)C2(C)CCN2C(=O)c2ccccc2CCc2ccccc2)cc1C (stereo unspecified)	-23.1%	20.6µM*	·	-94.7%	-15.7	1.7%
O=C1N[C@@H](Cc2c[nH]c3ccccc23)COC(=O)[C@H](Cc2ccc(F)cc2)C/C=C\C[C@@H]1CC(=O)N(CCO)Cc1ccccc1	3.5%	?	-11.8%	?	-24.0	?
COc1ccc(-c2cc3nc(-c4ccc(C)cc4)cc(C(F)(F)F)n3n2)cc1	-25.5%	5.5%	·	-1.4%	·	-9.7%
CCOC(=O)c1cc2c(C)[nH]c(C)c2cc(C(=O)OCC)c1=O	0.7%	?	4.0%	7.31µM*	-16.1	0.3%
Cn1c(=O)c2cc(NC(=O)NCc3ccc(Cl)cc3Cl)ccc2n1Cc1ccc(F)cc1	-28.8%	?	·	?	0.0	?
CC12CCC3c4ccccc4CCC3(CO1)C2 (stereo unspecified)	-0.8%	?	·	?	-0.3	-0.7%
O=C1C2=C(Nc3ccccc3SC2c2ccc(Cl)c(Cl)c2)c2ccccc21 (stereo unspecified)	-63.9%	14.6µM*	·	25.9µM*	·	0.0%
